Assay results published in PubChem BioAssay AID720597 (Broad Institute, 2013).
Potency and affinity values are given separately. Active and inactive are the calls of the source.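 How the source made its calls: active means fitted half-maximal dose no more than twice the top valid tested dose, for compounds that lower signal; inconclusive means fit invalid, or curve flat with activity between -70 and -30; inactive means potency past limit, curve flat within ±30, or signal increasing.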

molecular target: NAD-dependent protein deacylase sirtuin-5, mitochondrial (Homo sapiens) (UniProt Q9NXA8); assay: blockers of sirtuin-5 peptide desuccinylation – biochemical, fluorescence imaging, cherry-pick, set 6, dose response (AID 720597); conditions: Purified SirT5, succinyl-peptide-AMC/trypsin fluorescence; series mostly up to 15 µM; activity change, negative = inhibition: at the top concentration;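 further: lower AMC signal can also come from blocking the trypsin step; 0% = median of neutral control wells and -100% = median of positive control wells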
Sequence (Q9NXA8 whole entry, looked up): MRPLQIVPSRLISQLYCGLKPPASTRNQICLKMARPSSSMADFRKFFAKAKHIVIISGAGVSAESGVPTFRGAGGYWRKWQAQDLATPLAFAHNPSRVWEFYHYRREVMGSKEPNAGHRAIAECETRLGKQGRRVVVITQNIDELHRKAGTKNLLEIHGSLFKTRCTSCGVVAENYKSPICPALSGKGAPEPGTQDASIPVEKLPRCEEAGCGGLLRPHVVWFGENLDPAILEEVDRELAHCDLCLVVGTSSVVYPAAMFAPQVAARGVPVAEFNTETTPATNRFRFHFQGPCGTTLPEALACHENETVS

Activity change, negative = inhibition, inactive:
CC(=O)NC[C@@H]1[C@@H](c2ccc(-c3ccccc3F)cc2)[C@@H](CO)N1CCC(F)(F)F -11.8%
O=C(C[C@@H]1CC[C@@H]2[C@H](COC[C@@H](O)CN2Cc2ccc3c(c2)OCO3)O1)N1CCOCC1 -7.73%
C[C@@H]1CN([C@@H](C)CO)C(=O)Cc2cc(NC(=O)CCCCCC(=O)Nc3ccccc3N)ccc2O[C@@H]1CN(C)Cc1ccc(Oc2ccccc2)cc1 0.657%
COc1ccccc1NC(=O)N[C@H]1CC[C@H](CCNC(=O)c2ccc3c(c2)OCO3)O[C@@H]1CO -8.95%
CCS(=O)(=O)N1CC(=O)N2[C@H](CO)[C@H](c3ccc(C4=CCCCC4)cc3)[C@@H]2C1 19.9%
CC(C)CC#Cc1ccc2c(c1)O[C@H](CN(C)C(=O)NC1CCCC1)[C@@H](C)CN([C@@H](C)CO)S2(=O)=O -31.7%
CC1c2nc3ccccc3n2C(CC(=O)NCc2ccc(Cl)cc2)C(=O)N1Cc1ccccc1 (centres undefined) 14.9% [at 16 µM]
C[C@@H]1CCCCO[C@H](CN(C)S(=O)(=O)c2ccc(Cl)cc2)[C@H](C)CN([C@@H](C)CO)C(=O)c2cc(NS(=O)(=O)c3ccc(F)cc3)ccc2O1 -1.53%
O=S(=O)(c1ccc(F)cc1)N1CCCCN2[C@H](CO)[C@H](c3ccc(C#CC4CCCC4)cc3)[C@H]2C1 10%
COc1ccc(S(=O)(=O)Nc2ccc3c(c2)C(=O)N([C@H](C)CO)C[C@@H](C)[C@@H](CN(C)S(=O)(=O)c2ccccc2)OCCCC[C@@H](C)O3)cc1 -8.5%
Cc1ccc(S(=O)(=O)N(C)C[C@H]2OCc3ccccc3-c3c(n(C)c4ccccc34)C(=O)N([C@H](C)CO)C[C@H]2C)cc1 23.8%
C[C@@H]1CN([C@H](C)CO)C(=O)Cc2cc(NS(=O)(=O)c3ccc(F)cc3)ccc2O[C@H]1CN(C)Cc1ccc(C(F)(F)F)cc1 -21.2%
O=C(NCC1CCCCC1)[C@H]1[C@H](CO)[C@H]2Cn3c(cccc3=O)[C@@H]1N2CCc1ccccc1 -24.3%
CCN1[C@H](C(=O)NCc2ccccc2)[C@@H](CO)[C@@H]2Cn3c(ccc(-c4ccncc4)c3=O)[C@@H]21 -21.2%
COc1cccc(CN2[C@H](CO)[C@@H](c3ccccc3)C23CN(C(=O)C2CCC2)C3)c1 3.09% [at 16 µM]
C[C@@H]1CCCCO[C@@H](CN(C)C(=O)Nc2ccc(C(F)(F)F)cc2)[C@H](C)CN([C@H](C)CO)C(=O)c2cc(NS(=O)(=O)c3ccc(Cl)cc3)ccc2O1 5.23%
COc1ccc(S(=O)(=O)N(C)C[C@H]2OCCCC[C@H](C)Oc3ccc(NS(=O)(=O)c4ccc(Cl)cc4)cc3C(=O)N([C@@H](C)CO)C[C@H]2C)cc1 10.7%
COc1ccc(S(=O)(=O)Nc2ccc3c(c2)C(=O)N([C@H](C)CO)C[C@H](C)[C@@H](CN(C)Cc2ccc(Oc4ccccc4)cc2)O3)cc1 -5.05%
CCN1[C@@H]2c3ccc(-c4ccccc4)c(=O)n3C[C@@H]2[C@@H](CO)[C@@H]1C(=O)NCc1ccccc1 -19.4%
COc1ccc(NC(=O)N(C)C[C@@H]2OCc3ccccc3-c3c(n(C)c4ccccc34)C(=O)N([C@@H](C)CO)C[C@@H]2C)cc1 2.24%
C[C@H](CO)N1C[C@H](C)[C@H](CN(C)Cc2cccc(C(F)(F)F)c2)Oc2ncc(C#Cc3ccccc3)cc2C1=O 12.6%
C[C@H]1CN([C@@H](C)CO)C(=O)c2cc(NC(=O)CCCCCC(=O)Nc3ccccc3N)ccc2O[C@H]1CN(C)Cc1ccc(Cl)c(Cl)c1 11.9% [at 12 µM]
C/C=C/c1cnc2c(c1)C(=O)N([C@@H](C)CO)C[C@@H](C)[C@@H](CN(C)C(=O)NC1CCCCC1)O2 35.9%
CCCC#Cc1ccc2c(c1)O[C@@H](CN(C)CC1CCOCC1)[C@H](C)CN([C@H](C)CO)S2(=O)=O -17.3%
CC(C)(C)[S@@](=O)N1Cc2cc(C(=O)O)nc(-c3cccc(-c4cccc(F)c4)c3)c2[C@H]1CCO -23.9% [at 13.5 µM]
COc1ccc(-c2ccc([C@@H]3[C@H]4CN(C(=O)Cc5ccccn5)CC(=O)N4[C@H]3CO)cc2)cc1 -14.6%
C[C@H]1CN([C@@H](C)CO)S(=O)(=O)c2ccc(/C=C/c3ccccc3)cc2O[C@H]1CN(C)Cc1ccccc1 -5.16%
CN(C)Cc1cn(CC[C@H]2CC[C@H](NS(=O)(=O)c3ccccc3)[C@H](CO)O2)nn1 0.244%
C[C@H](CO)N1C[C@H](C)[C@@H](CN(C)Cc2ccc(Cl)c(Cl)c2)Oc2ccc(NS(=O)(=O)c3ccc(Cl)cc3)cc2CC1=O 38.2%
C[C@H]1CN([C@@H](C)CO)S(=O)(=O)c2ccc(-c3cncnc3)cc2O[C@H]1CN(C)Cc1ccccn1 6.87%
O=C(c1ccc(F)cc1)N1CC(=O)N2[C@H](C1)[C@H](c1ccc(C#CCC3CCCC3)cc1)[C@@H]2CO -22.1%
C[C@@H]1CN([C@H](C)CO)S(=O)(=O)c2ccc(C#Cc3cccc(F)c3)cc2O[C@H]1CN(C)S(=O)(=O)c1ccccc1F 45.5%
C[C@@H]1CN([C@H](C)CO)C(=O)c2cc(NS(=O)(=O)c3ccc(Cl)cc3)ccc2O[C@H]1CN(C)Cc1ccc2c(c1)OCO2 16.1%
O=C(CN1CCOCC1)N1CCCCN2[C@H](C1)[C@H](c1ccc(-c3ccccc3)cc1)[C@@H]2CO -9.5%
C[C@@H]1CN([C@H](C)CO)S(=O)(=O)c2ccc(C#Cc3ccc(F)cc3)cc2O[C@H]1CN(C)S(=O)(=O)c1ccc(F)cc1 -7.84%
COc1ccc(S(=O)(=O)N(C)C[C@@H]2OCCCC[C@H](C)Oc3ccc(NS(=O)(=O)c4ccc(C)cc4)cc3C(=O)N([C@@H](C)CO)C[C@@H]2C)cc1 -30.9%
C[C@H](O)C#Cc1ccc2c(c1)O[C@@H](CN(C)Cc1ccc(-c3ccccc3)cc1)[C@H](C)CN([C@H](C)CO)S2(=O)=O -26.5% [at 7.5 µM]
Cc1noc(C)c1NC(=O)Nc1cccc2c1O[C@H](CN(C)Cc1ccc(Oc3ccccc3)cc1)[C@H](C)CN([C@H](C)CO)C2=O -14.9%
C[C@H](CO)N1C[C@H](C)[C@H](CN(C)Cc2ccccc2)Oc2cc(/C=C/c3ccccc3)ccc2S1(=O)=O -19.4%
